# The list is not random: actives were taken first. Their share in the collection is about 2.9%.
# B2AR arrestin: beta2AR (human) beta-arrestin recruitment activity; P07550; beta-arrestin recruitment to beta2AR, cell-based reporter; Potency, µM (top dose mostly 46.1 µM), for inactives: at the top dose activation, hits mostly activators; actives 0.02% (n = 330,000); active means well fitted activation curve with a large enough effect; inconclusive means small, poorly fitted or top-dose-only effect;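 further: potency means the concentration at half of the fitted maximal effect; 0% = DMSO controls and full agonism = EC100 isoproterenol or metaproterenol; nearly all actives have a fitted effect of over 65% in size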
# TSHR antag: antagonists of human thyroid stimulating hormone receptor; P16473; TSHR-expressing cells, TSH-stimulated cAMP HTRF, 2 h; active compounds read low; activity change, negative = inhibition, % at 11.5 µM; actives 0.2% (n = 330,000);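 active means activity change below a set negative limit, meaning inhibition stronger than a set level, cut at about -70% in these data; inconclusive means activity change between two set negative limits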; further: on the % scale 0 is the no-effect control and ±100 the full control effect
#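 Antagonism was scored as loss of TSH-driven cAMP in TSHR cells, stimulated with 4nM TSH (EC80) for 2 hours at 37 deg C and detected by homogeneous HTRF competition immunoassay.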
# DRD3 agonist: activates the human D3 dopamine receptor; P35462; D3R DiscoveRx beta-arrestin cells, luminescence, 90 min; max activation, %; actives 0.58% (n = 410,000); in the data active means max activation above about 30%; further: 0% is about no effect
# Target sequence (P35462 whole entry, looked up): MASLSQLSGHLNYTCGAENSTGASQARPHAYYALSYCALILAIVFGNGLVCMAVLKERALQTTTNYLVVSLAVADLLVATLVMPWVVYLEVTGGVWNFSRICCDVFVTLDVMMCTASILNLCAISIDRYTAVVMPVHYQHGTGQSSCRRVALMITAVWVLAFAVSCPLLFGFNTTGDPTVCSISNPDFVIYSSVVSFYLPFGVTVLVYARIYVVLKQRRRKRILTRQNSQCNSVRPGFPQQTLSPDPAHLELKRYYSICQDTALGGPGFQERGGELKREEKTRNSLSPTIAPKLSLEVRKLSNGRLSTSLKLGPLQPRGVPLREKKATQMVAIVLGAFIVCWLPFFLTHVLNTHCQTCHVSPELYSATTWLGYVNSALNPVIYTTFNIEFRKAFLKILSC
#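 Agonist mode: compounds and dopamine controls were applied to plated cells for 90 min at 37 degrees C after an overnight attachment at 1500 cells/well. Luminescent read-out followed 30 - 60 minutes at room temperature with DiscoveRx detection reagent.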
# D3 antag: blocks the human D3 dopamine receptor; max response, negative = inhibition, %; P35462; D3R cells, DiscoveRx beta-arrestin luminescence, antagonist mode; active compounds read low; actives 2.5% (n = 360,000); in the data active means max response below about -50%; inconclusive means no clear call, values can overlap the other calls; further: on the % scale 0 is the no-effect control and ±100 the full control effect
#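 Cells plated overnight at 1500 cells/well, then exposed to library compounds with dopamine controls for 90 minutes at 37 degrees C. DiscoveRx reagent added for 30–60 minutes at room temperature; luminescence read, quantitative HTS format.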
# * = called active by the depositor; u = inconclusive; x = no result shown; ! = not confirmed by another sample.
SMILES,B2AR arrestin,TSHR antag,DRD3 agonist,D3 antag
O=C(Nc1c(Cl)cccc1Cl)Oc1cccc2cccnc12,x,x,2,-52*
O=C(O)c1cccnc1C(=O)N1CCc2c([nH]c3ccccc23)C1C(F)(F)F (stereo not given),0%,22,3,-7
CCC(CO)Oc1cc(NCc2ccncc2)c2ncn(C(C)C)c2c1 (stereo not given),-1%,-22,56*,1
NC(=O)CC(NC(=O)Cc1cccc2ccccc12)c1ccc(NCCc2ccc(F)cc2)c([N+](=O)[O-])c1 (stereo not given),0%,-5,-19,u
Cc1ccc(-c2csc(C(C)(O)c3ccc(F)c(F)c3)n2)cc1C (stereo not given),x,x,-9,-69*
COc1ccc(-c2nnc(SCC(=O)Nc3ccc(F)cc3)s2)cc1,x,x,-9,x
Cc1cccc(C)c1NC(=O)CSc1n[nH]c(=O)n1C1CC1,0%,x,0,0
Cc1ccc2c(c1)NC(=O)C(CC(=O)Nc1ccccc1Cl)O2 (stereo not given),x,x,-6,x
O=C(Nc1ccc(Cl)c(Cl)c1)C1CCN(C(=O)c2ccco2)CC1,0%,-20,-13,-81*
Cc1ccc(S(=O)(=O)N2CCC(C(=O)NC3CCCC3)CC2)cc1Cl,0%,10,-12,-21
CC1Cc2ccccc2N1C(=O)Cn1nnc(-c2ccccc2NC(=O)C2CCC2)n1 (stereo not given),-1%,-14,9,-98*
COc1cccc(-c2nn(C)c3sc(C(=O)N4CCN(c5cccc(C)c5)C(C)C4)cc23)c1 (stereo not given),x,x,48*,x
COc1ccc(-n2nnnc2C(C2CC2)N2CCN(C/C=C/c3ccccc3)CC2)cc1 (stereo not given),x,x,-3,-81*
CCOc1cc(/C=C2\N=C(SC(C)C(N)=O)N(c3ccc(OC(F)F)cc3)C2=O)ccc1O (stereo not given),-1%,-7,-13,-57*
CCc1nc2c(OCc3ccccc3C)cccn2c1N(C)C(=O)CC(C)C,x,x,-7,0
CCn1c(NC(=O)c2ccc(COc3ccc(C)cc3[N+](=O)[O-])o2)nc2ccccc21,0%,1,37*,10
COc1ccc2nc(Sc3c([N+](=O)[O-])nc(C)n3Cc3ccccc3)[nH]c2c1,-1%,2,-10,-75*
CCN(CC)c1ccc(/C=C2/SC(=O)N(C(C)C)C2=O)o1,0%,-11,-7,-91*
CCOC(=O)C(=O)Nc1ccccc1C(=O)NC(C)C,1%,5,38*,-11
COc1ccc(NC(=O)C2CCC(CNc3c(N4CCC(C)CC4)c(=O)c3=O)CC2)cc1OC (stereo not given),0%,-11,2,-105*!
CN(C)CCN1C(=O)c2ccccc2N(C)c2ccccc21,x,x,-16,x
CCOCCCn1c(=N)c(C(=O)NC(C)c2ccccc2)cc2c(=O)n3cccc(C)c3nc21 (stereo not given),x,x,-3,x
Cc1cc(C)c(NC(=O)c2ccc(CN3CCc4ccccc4C3)cc2)c(C)c1,-1%,-14,-11,-53*
CCOC(=O)/C=C1/N(C)c2ccccc2C1(C)C,-1%,3,-5,-3
CCOc1ccc(CNC(=O)CCn2c(=O)c3cccn3c3ccc(F)cc32)cc1,x,x,-11,x
SMILES,B2AR arrestin,TSHR antag,DRD3 agonist,D3 antag
CN1C(=O)NC2(O)C(=O)c3ccccc3C12O (stereo not given),0%,-1,9,-60*
O=C(Nc1ccccc1)N(Cc1cccs1)c1ccc(F)cc1,x,x,-14,x
O=C(Cn1c(=O)nc(-c2ccccc2)c2cc(Cl)ccc21)NCc1ccccc1,x,x,32*,x
O=c1cc(-c2c(F)c(F)c(F)c(F)c2F)oc2ccccc12,3%,-13,-22,-67*
Oc1c(Cl)cc(Cl)cc1/C=N/c1nccs1,0%,8,-15,0
COc1cccc(NC(=O)C2(C)CCN2Cc2ccccc2OC(F)F)c1 (stereo not given),x,x,-2,17
CC(C)NC(=O)C1CCC(Cn2c(=O)c3sccc3n(CC(=O)NCc3ccccc3)c2=O)CC1 (stereo not given),x,x,5,x
COc1ccccc1-n1c(=O)c2c3c(sc2n(C)c1=O)CN(C(C)=O)CC3,x,x,7,x
Cc1c(Br)cc(C(=O)OC2CCN(C)CC2)c(C)c1C,0%,0,-21,-88*
CCCCCCN1CCN(C2CN(C3CCCCC3)S(=O)(=O)C2)CC1 (stereo not given),x,x,-14,-117*
Cc1cc(C)cc(C(=O)NC(CC(N)=O)c2ccc(NCCN3CCCC3)c([N+](=O)[O-])c2)c1 (stereo not given),-1%,-89*,21,-11
CCN(CC)c1ccc(NC(=O)CCc2c(C)nc3ncnn3c2C)c(C)c1,x,x,-10,x
CCN1CC2([N+](=O)[O-])C=CC(=O)C([N+](=O)[O-])(C1)C2CC(=O)c1ccccc1 (stereo not given),-2%,-9,1,-68*
COc1ccc(Cl)cc1NS(=O)(=O)c1cccc(C(=O)NC2CCN(Cc3ccccc3)CC2)c1,x,x,-25,-104*
O=C(NC(=O)N1CCCc2ccccc21)c1ccccc1,1%,2,5,3
Cc1ccc(-c2noc(-c3nnn(CC(=O)Nc4cc(Cl)ccc4C)c3N)n2)cc1,x,x,1,x
O=C1/C(=C\c2cccs2)CCC/C1=C\c1cccs1,x,x,5,x
COCCn1c(SCC(=O)Nc2cccc(OC)c2)nnc1-c1ccc(Cl)cc1,-1%,2,6,16
Cc1ncc(C23CC4CC(CC(C4)C2)C3)[nH]1,0%,0,-5,-55*
COc1ccc(CC2(CO)CCN(Cc3ccc(OC(F)(F)F)cc3)CC2)cc1,0%,-5,-19,-20
CCn1cc([N+](=O)[O-])c(C(=O)N2CCN(C(=O)c3ccco3)CC2)n1,-1%,19,1,12
O=C(CSC1=Nc2ccccc2N=C(c2ccc(F)cc2)C1)NCc1ccccc1Cl,x,x,-1,x
Cc1oc(-c2ccccc2Cl)nc1CSc1nc2c(c(=O)[nH]1)CCC2,0%,8,57*,184
Cc1ccc(C(C)C)c(OCC(O)CN(C)Cc2ccccc2)c1 (stereo not given),-1%,-15,-7,13
COc1cccc(C2C(C(=O)Nc3nc4ccccc4s3)=C(C)NC3=C2C(=O)CC(C)(C)C3)c1OC (stereo not given),0%,20,2,88
SMILES,B2AR arrestin,TSHR antag,DRD3 agonist,D3 antag
O=C(NCc1ccc(F)cc1)Nc1nnc([C@@H]2C[C@H](O)[C@@H](CO)O2)s1,x,x,-9,0
Oc1cc2c(c(Cl)c1O)CCNCC2c1ccccc1 (stereo not given),x,-13,x,x
O=C1C2ON(c3ccccc3)C(c3cccnc3)C2C(=O)N1c1ccc(Cl)c(Cl)c1 (stereo not given),0%,-11,47*,30
N=c1c[n+](N2CCOCC2)[n-]o1,0%,-12,-11,-107*
O=C(NC1CCN(Cc2ccccc2)CC1)c1ccc(Cn2c(=O)c3ccccc3n(Cc3ccc(F)cc3)c2=O)cc1,x,x,-23,x
COc1ccc(C(=O)C2CCCN(Cc3sc(N4CCCC4)nc3Cl)C2)c(OC)c1 (stereo not given),-1%,-10,-20,-65*
CCN1CCN(c2ncc(C(=O)Nc3c(F)cc(F)cc3Br)c3ccccc23)CC1,0%,-14,2,-62*
Clc1ccc2nc(C3CCN(Cc4ccccc4)CC3)[nH]c2c1,0%,-17,-32,-87*

# Screening results as filed in PubChem.
